The nature of assay [1]: NCI Yeast Anticancer Drug Screen. Data for the rad50 strain (AID 155).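 Note: 0% = growth of vehicle-only cultures of the same strain.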 To be noted: S. cerevisiae rad50 strain growth inhibition, stronger effect = higher value. In outline: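 Growth of the mutant yeast was measured after compound exposure and referenced to vehicle-treated cultures.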
Assay [2] can be described thus: NCI Yeast Anticancer Drug Screen. Data for the mec2-1 strain (AID 157). To be noted: S. cerevisiae mec2-1 strain, stronger effect = higher value. In outline: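 Cells of the genetically defined mec2-1 yeast strain are incubated with test compound. Inhibition of growth is calculated against vehicle-treated controls.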
Assay [3] in a line: NCI Yeast Anticancer Drug Screen. Data for the sgs1 mgt1 strain (AID 161).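 Note: 0% = growth of cultures given vehicle only.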 Particulars: S. cerevisiae sgs1 mgt1 strain, stronger effect = higher value. The essentials:
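Test agents were incubated with a DNA-repair-mutant yeast strain. Growth was then read and compared against vehicle-treated controls.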

Assay [4] in a line: NCI Yeast Anticancer Drug Screen. Data for the cln2 rad14 strain (AID 165).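 Note: 0% = growth equal to vehicle treated cultures.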 Particulars: S. cerevisiae cln2 rad14 strain, stronger effect = higher value. In outline: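 The screen exposed genetically defined yeast (cln2 rad14) to test compounds and scored growth inhibition relative to vehicle-treated controls.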
Assay [5] in a line: NCI Yeast Anticancer Drug Screen. Data for the bub3 strain (AID 167). To be noted: S. cerevisiae bub3 mutant strain, stronger effect = higher value. The essentials:
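Whole-cell yeast assay. The mutant strain was incubated with compounds, and growth inhibition was determined by comparison with vehicle-treated cells.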

Assay [6] is described as follows: NCI Yeast Anticancer Drug Screen. Data for the mlh1 rad18 strain (AID 175). To be noted: S. cerevisiae mlh1 rad18 strain growth inhibition, stronger effect = higher value. The essentials:
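Compound-treated yeast growth, normalised to vehicle controls. Strain bears defined DNA repair mutations.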

Where [7] appears, read: at 5.0 µM (retest, dose inferred, filed as 0.5).
The mark [8] stands for this setting: at 50.0 µM (retest, dose inferred, filed as 5.0).

The panel holds about 79,000 compounds, 15% with a hit somewhere; the sample as a whole holds those more often. Unmarked numbers belong to inactive results. Active and inactive are the calls of the source. Cut-off read from the data, not from the text of the source: active = growth inhibition above about 70%; inactive = the rest.

For the molecule `COc1cc2c(cc1OC)C(OC)N(C)c1c-2ccc2cc3c(cc12)OCO3` (configuration not stated), the growth inhibition in assay [1] (setting [7]) was 16%; in assay [1] (setting [8]), 41%; in assay [1] (at 50.0 µM) it was 3.45%; in assay [2] (setting [7]), 9%; in assay [2] (setting [8]), 12%; in assay [2] (at 50.0 µM), -48%. Besides, the growth inhibition was 7% in assay [3] (setting [7]); 30% in assay [3] (setting [8]); -22.1% in assay [3] (at 50.0 µM); 16% in assay [4] (setting [7]); 33% in assay [4] (setting [8]); 6.7% in assay [4] (at 50.0 µM). Also, the growth inhibition in assay [5] (setting [7]) was 2%; in assay [5] (setting [8]) it was 30%; in assay [5] (at 50.0 µM), -40%; in assay [6] (setting [7]), 17%; in assay [6] (setting [8]), 24%; in assay [6] (at 50.0 µM), -21.8%.

Regarding `CC(C)C1(NC(=O)C2CC3c4cccc5[nH]cc(c45)CC3N(C)C2)OC2(O)C3CCCN3C(=O)C(Cc3ccccc3)N2C1=O` (configuration not stated), the growth inhibition in assay [1] (setting [7]) is -26%; in assay [1] (setting [8]), 94% (active); in assay [1] (at 50.0 µM), 86.2% (active); in assay [2] (setting [7]), -2%; in assay [2] (setting [8]) it was 96% (active); in assay [2] (at 50.0 µM), 90.8% (active). Moreover, the growth inhibition is -10% in assay [3] (setting [7]); 92% (active) in assay [3] (setting [8]); 86.7% (active) in assay [3] (at 50.0 µM); 1% in assay [4] (setting [7]); 96% (active) in assay [4] (setting [8]); 84.3% (active) in assay [4] (at 50.0 µM). The growth inhibition was 30% in assay [5] (setting [7]); 96% (active) in assay [5] (setting [8]); 86.3% (active) in assay [5] (at 50.0 µM); 4% in assay [6] (setting [7]); 97% (active) in assay [6] (setting [8]); 83.4% (active) in assay [6] (at 50.0 µM).

Regarding `CCCCCCCCCCCCCCCCCC[N+](C)(C)C` (tested in a mixture with another compound), the growth inhibition in assay [1] (setting [7]) is 99% (active); in assay [1] (setting [8]), 99% (active); in assay [1] (at 50.0 µM), 2.1%; in assay [2] (setting [7]), 98% (active); in assay [2] (setting [8]), 99% (active); in assay [2] (at 50.0 µM) it was 13.1%. Further, the growth inhibition in assay [3] (setting [7]) is 99% (active); in assay [3] (setting [8]), 99% (active); in assay [3] (at 50.0 µM), 73.5% (active); in assay [4] (setting [7]), 78% (active); in assay [4] (setting [8]), 98% (active); in assay [4] (at 50.0 µM) it was 13.2%. For the same molecule, the growth inhibition in assay [5] (setting [7]) is 99% (active); in assay [5] (setting [8]), 97% (active); in assay [5] (at 50.0 µM), -1.15%; in assay [6] (setting [7]), 99% (active); in assay [6] (setting [8]), 99% (active); in assay [6] (at 50.0 µM), -2.5%.

Take `O=C1C=C(N2CC2)C(=O)C(N2CC2)=C1N1CC1`: the growth inhibition in assay [1] (setting [7]) is 97% (active); in assay [1] (setting [8]) it was 98% (active); in assay [1] (at 50.0 µM), 99.2% (active); in assay [2] (setting [7]), 98% (active); in assay [2] (setting [8]), 99% (active); in assay [2] (at 50.0 µM) it was 99.2% (active). Besides, the growth inhibition in assay [3] (setting [7]) is 97% (active); in assay [3] (setting [8]), 98% (active); in assay [3] (at 50.0 µM), 98.8% (active); in assay [4] (setting [7]), 99% (active); in assay [4] (setting [8]) it was 98% (active); in assay [4] (at 50.0 µM), 99% (active). Moreover, the growth inhibition in assay [5] (setting [7]) was 97% (active); in assay [5] (setting [8]), 97% (active); in assay [5] (at 50.0 µM), 99.2% (active); in assay [6] (setting [7]), 98% (active); in assay [6] (setting [8]) it was 98% (active); in assay [6] (at 50.0 µM) it was 99% (active).

Turning to `CC(=O)OCC1(N2CCCC2)CCCCC1`, the growth inhibition in assay [1] (setting [7]) is -3%; in assay [1] (setting [8]) it was 2%; in assay [1] (at 50.0 µM), 5.05%; in assay [2] (setting [7]) it was 2%; in assay [2] (setting [8]) it was -3%; in assay [2] (at 50.0 µM), 5.35%. For the same molecule, the growth inhibition in assay [3] (setting [7]) is -3%; in assay [3] (setting [8]) it was 16%; in assay [3] (at 50.0 µM) it was 43.4%; in assay [4] (setting [7]), -5%; in assay [4] (setting [8]), -17%; in assay [4] (at 50.0 µM), 0.45%. Further, the growth inhibition in assay [5] (setting [7]) was -10%; in assay [5] (setting [8]) it was -10%; in assay [5] (at 50.0 µM), 23.6%; in assay [6] (setting [7]), -16%; in assay [6] (setting [8]), -6%; in assay [6] (at 50.0 µM) it was -16.6%.

As to `CCC(=O)C(CCN1CCC(N2C(=O)C(CCC#N)c3ccccc32)CC1)(c1ccccc1)c1ccccc1` (configuration not stated), the growth inhibition in assay [1] (setting [7]) was -3%; in assay [1] (setting [8]), -3%; in assay [1] (at 50.0 µM) it was -7.55%; in assay [2] (setting [7]), -6%; in assay [2] (setting [8]) it was -6%; in assay [2] (at 50.0 µM) it was -23.4%. The growth inhibition is 8% in assay [3] (setting [7]); -3% in assay [3] (setting [8]); 10.8% in assay [3] (at 50.0 µM); -2% in assay [4] (setting [7]); 14% in assay [4] (setting [8]); 3.15% in assay [4] (at 50.0 µM). Moreover, the growth inhibition in assay [5] (setting [7]) was -1%; in assay [5] (setting [8]) it was -17%; in assay [5] (at 50.0 µM), 10.2%; in assay [6] (setting [7]), -23%; in assay [6] (setting [8]) it was 1%; in assay [6] (at 50.0 µM), 32.2%.

Consider `ClCc1ccncc1`, for which the growth inhibition in assay [1] (setting [7]) was 38%; in assay [1] (setting [8]), 73% (active); in assay [1] (at 50.0 µM), 54.9%; in assay [2] (setting [7]), 26%; in assay [2] (setting [8]) it was 46%; in assay [2] (at 50.0 µM) it was 47.2%. The growth inhibition was 55% in assay [3] (setting [7]); 69% in assay [3] (setting [8]); 69.4% in assay [3] (at 50.0 µM); 38% in assay [4] (setting [7]); 57% in assay [4] (setting [8]); 51% in assay [4] (at 50.0 µM). For the same molecule, the growth inhibition in assay [5] (setting [7]) is 31%; in assay [5] (setting [8]) it was 73% (active); in assay [5] (at 50.0 µM), 58%; in assay [6] (setting [7]) it was 25%; in assay [6] (setting [8]) it was 66%; in assay [6] (at 50.0 µM) it was 57.6%.

As to `N#CC(C#N)=NNc1cccc(Cl)c1Cl`, the growth inhibition was 43% in assay [1] (setting [7]); 73% (active) in assay [1] (setting [8]); 90.8% (active) in assay [1] (at 50.0 µM); 48% in assay [2] (setting [7]); 75% (active) in assay [2] (setting [8]); 92.7% (active) in assay [2] (at 50.0 µM). Moreover, the growth inhibition in assay [3] (setting [7]) is 31%; in assay [3] (setting [8]), 100% (active); in assay [3] (at 50.0 µM), 93.2% (active); in assay [4] (setting [7]) it was 71% (active); in assay [4] (setting [8]) it was 100% (active); in assay [4] (at 50.0 µM), 90.7% (active). For the same molecule, the growth inhibition in assay [5] (setting [7]) is 25%; in assay [5] (setting [8]), 100% (active); in assay [5] (at 50.0 µM), 91.8% (active); in assay [6] (setting [7]) it was 41%; in assay [6] (setting [8]) it was 66%; in assay [6] (at 50.0 µM), 90.2% (active).

As to `Cc1ccc2c(-c3ccccc3)c3ccccc3[s+]c2c1`, the growth inhibition in assay [1] (setting [7]) was 2%; in assay [1] (setting [8]), 99% (active); in assay [1] (at 50.0 µM) it was 99.5% (active); in assay [2] (setting [7]), 2%; in assay [2] (setting [8]) it was 100% (active); in assay [2] (at 50.0 µM), 99.3% (active). Besides, the growth inhibition was 6% in assay [3] (setting [7]); 99% (active) in assay [3] (setting [8]); 99.5% (active) in assay [3] (at 50.0 µM); 1% in assay [4] (setting [7]); 99% (active) in assay [4] (setting [8]); 99% (active) in assay [4] (at 50.0 µM). Further, the growth inhibition in assay [5] (setting [7]) was -13%; in assay [5] (setting [8]), 99% (active); in assay [5] (at 50.0 µM), 99.2% (active); in assay [6] (setting [7]), 1%; in assay [6] (setting [8]), 99% (active); in assay [6] (at 50.0 µM), 99.2% (active).
